High-throughput results (PubChem)
Sampled rows, rich in hits. Any-hit rate of the full collection: about 7.4%.
NPR1 antag – blocks ANP-stimulated signaling of human Npr1 receptor; P16066; HEK293 hNpr1 GloSensor cGMP, ANP-stimulated luminescence; Potency, µM (top dose mostly 46.3 µM), inactives show at the top dose activity change, negative = inhibition, usual class: inhibitors; 76,000 tested, 1.6% active; AID 1347048; calls by dose curve; further: nearly all actives have a fitted effect of over 60% in size
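Compound pre-incubated 30 min at room temperature on GloSensor-loaded HEK293 cells stably carrying hNpr1 and the pGS-40F cGMP biosensor. Stimulation uses hNppA at 0.1 nM final; luminescence is taken at baseline and 20 min post-agonist.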
SNCA expr inhib – inhibitors of alpha-synuclein (SNCA) gene expression | HEK-293 SNCA-luciferase knock-in, luminescence, 24 h | Potency, µM (top dose mostly 57.2 µM), inactives show top-dose activity change, negative = inhibition, hits mostly inhibitors | 140,000 tested, 0.17% active | AID 1671194;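 further: plate controls were DMSO cells for no effect and cell-free wells for full effect; nearly all actives have a fitted effect of over 45% in size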
HEK cytotox – kills HEK 293 cells; Potency, µM (series often up to 115 µM), for the others: top-dose activity change, negative = cytotoxicity, hits mostly inhibitors; 94,000 tested, 6.6% active; HEK 293 viability, ATP luminescence (CellTiter-Glo), 48-72 h; AID 1345083; further: nearly all actives have a fitted effect of over 60% in size
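Viability of HEK 293 cells, plated at 250 cells/well, was judged by cellular ATP after compound treatment for 48 or 72 hr. Luminescence was imaged 10 min after CellTiter-Glo addition at room temperature.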
SNCA viab count – counter-screen for SNCA expression inhibitors: cell viability; HEK-293-SNCA-luc viability, GF-AFC fluorescence, 24 h; 150,000 tested, 0.12% active; Potency, µM (top dose mostly 57.1 µM), without a hit: top-dose activity change, negative = cytotoxicity, usual class: cytotoxic;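 further: 0% = DMSO-treated cells and -100% = medium-only wells without cells; nearly all actives have a fitted effect of over 30% in size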
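Cytotoxicity counterscreen: after 24 h compound treatment of genome-edited SNCA-luciferase HEK-293 cells, live-cell protease substrate GF-AFC read by fluorescence after 30 min; activity scaled between DMSO (0%) and medium-only (-100%), curves Hill-fitted.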
Luciferase inh – Photinus pyralis luciferase inhibition. P08659. purified P. pyralis luciferase, luminescence, biochemical. Potency, µM (top dose mostly 115 µM), usual class: inhibitors. 76,000 tested, 2.5% active; further: nearly all actives have a fitted effect of over 65% in size
Target sequence (P08659 whole entry, looked up): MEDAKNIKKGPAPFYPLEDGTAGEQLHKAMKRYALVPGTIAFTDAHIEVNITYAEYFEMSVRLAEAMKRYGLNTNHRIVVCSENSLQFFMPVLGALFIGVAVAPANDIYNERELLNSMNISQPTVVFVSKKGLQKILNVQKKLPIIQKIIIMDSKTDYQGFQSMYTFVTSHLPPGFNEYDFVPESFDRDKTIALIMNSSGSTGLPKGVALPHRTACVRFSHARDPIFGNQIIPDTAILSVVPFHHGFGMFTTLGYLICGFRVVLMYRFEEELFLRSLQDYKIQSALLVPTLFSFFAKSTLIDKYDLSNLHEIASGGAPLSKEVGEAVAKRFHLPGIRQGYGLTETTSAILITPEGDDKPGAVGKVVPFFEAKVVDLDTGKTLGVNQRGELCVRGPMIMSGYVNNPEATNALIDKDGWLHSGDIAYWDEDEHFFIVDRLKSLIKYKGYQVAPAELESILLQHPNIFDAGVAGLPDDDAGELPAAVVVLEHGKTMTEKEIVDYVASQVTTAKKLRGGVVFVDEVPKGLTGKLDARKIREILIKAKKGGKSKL
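Purified 10nM P. pyralis luciferase with 10uM D-luciferin and 10uM ATP in 50mM Tris acetate pH 7.5, 10mM Mg acetate, 0.01% Tween-20, 0.05% BSA. qHTS titration; luminescence read by CCD imager.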
NIH3T3 tox – NIH 3T3 cell cytotoxicity; AID 1345082; 94,000 tested, 4.3% active; Potency, µM (highest dose often 96.7 µM), for inactives: at the highest dose activity change, negative = cytotoxicity, hits mostly inhibitors; NIH 3T3 viability, CellTiter-Glo ATP luminescence, 48-72 h; further: nearly all actives have a fitted effect of over 55% in size
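First NIH 3T3 cells are plated at 400 cells/well; next compound is pinned in; then plates incubate 48 or 72 hr at 37 °C; finally CellTiter-Glo is added and luminescence read after 10 min.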
Numbers without * were called inactive; i = inactive; ? = inconclusive; · = no result shown; ! = not active in a repeat; [ ] = dose if it differs, or a comment. Unless noted, the call rests on the fitted dose curve; in most records, active means well fitted curve in the direction sought with a large enough effect; inconclusive means small, poorly fitted or top-dose-only effect, or another doubt; inactive means no such curve, though single readings can be large; an effect the other way counts as inactive or inconclusive. Unless noted, on the % scale 0 is the no-effect control and ±100 the full control effect; potency means the concentration at half of the fitted maximal effect.

SMILES	NPR1 antag	SNCA expr inhib	HEK cytotox	SNCA viab count	Luciferase inh	NIH3T3 tox
Cc1cccc(C(=O)Nc2ccccc2-c2nc(-c3ccccc3)no2)c1	·	36%	·	-5%	·	·
COc1ccc(-c2ccc3nnc(CNC(=O)c4cccc(NC(C)=O)c4)n3n2)cc1	6%	-9%	-16%	6%	i	-14%
O=C1NC2(CCCN(C(=O)c3ccccc3)C2)COc2ccccc21 (stereo not given)	1%	32%	?	-8%	i	?
O=C(Cc1ccccn1)N1CCCC2(CNc3ncccc3[S+](=O)([O-])N2)C1 (stereo not given)	·	·	?	·	·	-22%
CCNC(=O)OC1CCN(C(=O)CC(C)C)CC(=O)N(C)c2ccccc21 (stereo not given)	·	·	1%	·	·	?
O=C(NC1CCCN(c2ccnc3ccnn23)C1)c1cccc(Br)c1 (stereo not given)	·	5%[87.6 µM]	79µM*	-14%[87.6 µM]	·	?
O=C(c1ccccc1F)N1CCCC(Cc2nncn2CC2CC2)C1 (stereo not given)	·	27%	4%	2%	·	-10%
Cc1ccc(-c2cccc(CN3CCCC(c4nc5ccc(C)cc5c(=O)[nH]4)C3)c2)c(C)c1 (stereo not given)	-2%	-26%	35µM*!	-4%	i	?
COc1cccc(C(=O)N2CC(Oc3ccccc3-c3nc(-c4ccccc4)no3)C2)c1	-8%	?	20µM*	?	?	?
Cc1ccccc1NC(=O)Cn1c(-c2cccc(Cl)c2)nc(C)c(CCO)c1=O	-3%	-19%	?	-29%	i	?
O=C(Nc1cccc(C(F)(F)F)c1)N[C@H]1CO[C@H]2[C@@H]1OC[C@@H]2n1nnnc1Oc1ccc(-n2ccnc2)cc1	?	?	32µM*	-27%	i	22µM*
Cn1cccc1C(=O)N1CCC(n2cc(-c3nc(-c4ccccc4)no3)nn2)CC1	-20%	78%	?	-8%	?	?
O=C(C[C@@H]1CCNC[C@@H]1Cc1cc(-c2ccc(F)cc2)on1)Nc1ccccc1	-14%[70.6 µM]	-36%[87.6 µM]	40µM*	?	i	35µM*
O=C(C[C@@H]1CCNC[C@@H]1Cc1cc(-c2ccccc2)on1)NCc1ccc(F)cc1	-10%[70.6 µM]	?	40µM*	1%[87.6 µM]	i	40µM*
CNC(=O)c1cc(C2CC2)nc2c1c(C1CCCN1C(=O)c1ccccc1Cl)nn2C (stereo not given)	·	·	i	·	·	-24%
O=C(NC1CCN(c2cc(-c3ccc(F)cc3)[nH]n2)CC1)c1ccc2[nH]ccc2c1	-16%	-26%	?	-26%	i	25µM*
COc1ccc(-c2cc(-c3ccncc3)c3cncn3c2)cc1OC	1%[70.6 µM]	1%[87.6 µM]	?	-6%[87.6 µM]	i	25µM*
Cc1ccccc1C(=O)NC1CCN(C(=O)c2ccc(-c3cncnc3)cc2)CC1	·	?	-9%	1%[12.5 µM]	·	-23%
CCOc1ccccc1C(=O)NC1CCN(c2cc(-c3ccc(Cl)cc3)[nH]n2)C1 (stereo not given)	-23%	-19%	35µM*	-12%	i	?
COc1ccc(CN2C(=O)[C@H](OC)[C@@H]2C2=CCN(C(=O)c3ccnn3C)CC2)cc1	·	9%	-7%	-6%	·	-20%
Cc1ccc(S(=O)(=O)NC[C@H]2O[C@H](Cc3cc(COc4ccccc4)on3)CC[C@@H]2O)cc1	-24%	50%	?	1%	i	?
CC(=O)NC1(C)CCN(Cc2cccc(Nc3ccccc3)c2)C1 (stereo not given)	-7%[70.6 µM]	27%[87.6 µM]	?	9%[87.6 µM]	i	?
Oc1ccc(C=Cc2cc(O)cc(O)c2)cc1	·	12µM*	·	-5%	·	·
CC(=O)N1CCN(c2ccc3nnc(C4CC4)n3n2)CC1	·	·	0%[172 µM]	·	·	-15%[138 µM]
O=C(Cc1cccc(Cl)c1)N1CCN(c2nccc(Nc3ccccc3F)n2)CC1	·	116%	28µM*	7%[12.5 µM]	·	?
SMILES	NPR1 antag	SNCA expr inhib	HEK cytotox	SNCA viab count	Luciferase inh	NIH3T3 tox
Cc1nn(-c2ccccc2)c2c1C(C1CC1)N(C1CN(C(=O)Nc3ccc(Cl)cc3)C1)C2=O (stereo not given)	·	·	-7%	·	·	-11%
COc1ccc(C(=O)NC2CCN(Cc3cccc(-c4ccc(F)c(F)c4)c3)CC2)cc1	·	?	?	-13%	·	22µM*
O=C(c1ccsc1)N1CCCn2cc(-c3ccccc3F)nc21	-4%	147%	-13%	-5%	35µM*	i
O=C(c1cc2ccccc2[nH]1)N1CCC2(CC1)CN(c1ccncn1)CC2CO (stereo not given)	-1%	18%	?	-2%[12.5 µM]	i	?
CC(C)(C)Nc1nc2cc(Cl)c(Cl)cc2nc1S(C)(=O)=O	·	·	·	15µM*	·	·
O=C(CCc1cccnc1)N1CC(COc2ccccc2)C2(C1)CN(c1ccccc1)C2 (stereo not given)	-1%[70.6 µM]	-16%[87.6 µM]	89µM*	4%[87.6 µM]	i	?
c1cc(-c2cc3c(ccn3Cc3ccncc3)c(N3CCOCC3)n2)c2cn[nH]c2c1	-18%[70.6 µM]	-14%[87.6 µM]	89µM*	-23%[87.6 µM]	i	14µM*
CC1=C[C@@H](CN(C)CCC#N)[C@H](C(C)C)C[C@H]1Cc1nnc(-c2ccccc2F)o1	?	-7%[87.6 µM]	79µM*	?	i	?
CC(C)C[C@H](NC(=O)[C@H](CCc1ccccc1)NC(=O)CN1CCOCC1)C(=O)N[C@@H](Cc1ccccc1)C(=O)N[C@@H](CC(C)C)C(=O)[C@@]1(C)CO1	·	0.12µM*!	·	?	·	·
COCC(=O)N1CCC(c2noc(COc3ccc(F)cc3)n2)CC1	·	36%	-13%	9%	·	-12%
c1cc(-c2noc(C3CCOCC3)n2)ccc1OC1CNC1	7%	152%	-19%	3%	?	-7%
N[C@H]1CCN2C(=O)c3cc(-c4ccccc4F)ccc3NC(=O)[C@H]12	-3%[70.6 µM]	-20%[87.6 µM]	-17%[172 µM]	0%[87.6 µM]	i	-28%[138 µM]
CCN1C(=O)C2CC3(CCN(Cc4cccc(OC)c4)CC3)CN2C1=O (stereo not given)	·	-3%	?	8%	·	-12%
O=C(O)c1cc(N(Cc2ccc(C3CCCCC3)cc2)C(=O)c2ccc(Oc3ccccc3)cc2)ccc1O	·	·	·	-14%	·	·
Cc1ccc(C)c(-c2cc3c(=O)n(CCNC(=O)c4ccccc4F)ccn3n2)c1	-15%	?	?	-9%	i	?
COc1ccc(-c2cc(N3CCC(NC(=O)c4ccc(F)c(Cl)c4)C3)n[nH]2)cc1 (stereo not given)	2%	-12%	?	-24%	i	40µM*
CN(C)S(=O)(=O)N1CCCC(Cn2c(C3CC3)nc3cccnc32)C1 (stereo not given)	-11%	-17%	-5%	8%	i	-10%
COc1ccc(CC(=O)NC2CCN(c3ccnc4ccnn34)C2)cc1 (stereo not given)	·	?	?	1%	·	?
